SENP6 block: inhibitors of human SENP6 protease; Q9GZR1; Recombinant SENP6 catalytic domain, aminoluciferin luminescence; inhibition, % at 10 µM; hit rate 1.8% among 330,000; AID 2599;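 active = inhibition above about 50% at the single tested dose, limit read from the data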;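 note: plate controls were DMSO wells with enzyme for no effect and DMSO wells lacking enzyme for full effect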
Target sequence (Q9GZR1 628-1112 limits assumed): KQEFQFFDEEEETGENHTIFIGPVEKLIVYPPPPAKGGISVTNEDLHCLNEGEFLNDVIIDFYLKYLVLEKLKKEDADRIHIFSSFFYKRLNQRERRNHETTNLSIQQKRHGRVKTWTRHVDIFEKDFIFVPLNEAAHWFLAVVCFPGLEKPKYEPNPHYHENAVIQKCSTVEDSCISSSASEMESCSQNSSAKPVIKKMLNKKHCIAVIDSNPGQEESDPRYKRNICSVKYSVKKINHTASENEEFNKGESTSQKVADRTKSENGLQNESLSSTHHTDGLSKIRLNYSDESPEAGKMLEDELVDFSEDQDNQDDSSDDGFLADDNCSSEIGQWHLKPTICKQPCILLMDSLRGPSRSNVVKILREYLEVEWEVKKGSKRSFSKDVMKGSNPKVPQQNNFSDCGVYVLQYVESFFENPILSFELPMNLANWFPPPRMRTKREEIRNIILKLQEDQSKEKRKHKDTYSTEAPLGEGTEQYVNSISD
SENP8 block-1: blocks human SENP8 cleavage of Nedd8 substrate; Q96LD8; recombinant SENP8, Nedd8 substrate fluorescence; inhibition, % at 20 µM; hit rate 0.64% among 360,000; in the data active = inhibition mostly above about 40%, no sharp cut-off; inactive = mostly below about 27%
SENP7 inh: SENP7 protease inhibition | inhibition, % at 5 µM | recombinant SENP7, Z-RLRGG-aminoluciferin luminescence, 40 min | hit rate 1.5% among 330,000 | AID 434973 | Q9BQF6;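 active = inhibition above about 50% at the single test dose, limit read from the data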;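 note: plate controls were DMSO with enzyme for no effect and no enzyme buffer wells for full effect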
Platelet DG rel: platelet dense granule release activity | human platelet-rich plasma, SFLLRN dense granule ATP release, luminescence | inhibition, %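 (compounds screened at 7.5 µM in platelet-rich plasma)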 | hit rate 0.22% among 300,000;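 active = mean replicate score, as percent of positive control, at or above 50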
SENP8 block-2: SENP8 protease inhibition. hit rate 1.2% among 330,000. AID 2540. inhibition, % at 10 µM. Q96LD8. purified SENP8, Z-RLRGG-aminoluciferin cleavage, luminescence; in the data active = inhibition above about 50%
SENP8 confirm: human SENP8 inhibition, confirmed; shares compounds with SENP7 inh; Recombinant SENP8, Z-RLRGG-aminoluciferin luminescence, 60 min; inhibition, % at 12.5 µM; hit rate 40% among 6,200;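 active = mean inhibition across replicates above about 50%, limit read from the data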
SENP6 confirm: human SENP6 inhibition, confirmed; shares compounds with SENP7 inh; recombinant SENP6, Z-RLRGG-aminoluciferin luminescence; inhibition, % at 12.5 µM; hit rate 58% among 6,200; AID 488915
SENP7 confirm: human SENP7 inhibition, confirmed | recombinant SENP7, Z-RLRGG-aminoluciferin luminescence, 40 min | inhibition, % at 12.5 µM | shares compounds with SENP7 inh | hit rate 69% among 6,200
Casp3 SENP sel: inhibits human caspase-3 in SENP selectivity test. hit rate 60% among 6,200. purified caspase-3, Z-DEVD-aminoluciferin luminescence, 60 min. shares compounds with SENP7 inh. inhibition, % at 12.5 µM;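 active = mean inhibition above about 50%, limit read from the data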;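 note: plate controls were enzyme with DMSO for no effect and wells without caspase-3 for full effect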
Target sequence (P42574 28-227 limits assumed): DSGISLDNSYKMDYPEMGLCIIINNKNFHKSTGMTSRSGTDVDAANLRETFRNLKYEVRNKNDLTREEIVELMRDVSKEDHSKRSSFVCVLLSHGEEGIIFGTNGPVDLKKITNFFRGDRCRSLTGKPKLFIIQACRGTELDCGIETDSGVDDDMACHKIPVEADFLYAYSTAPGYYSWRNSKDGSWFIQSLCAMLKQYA
Luc interf: luminescence interference (SENP counter-screen); inhibition, % at 12.5 µM; Pre-incubated SENP8/Z-RLRGG-aminoluciferin, luciferase luminescence interference; AID 488919; shares compounds with SENP7 inh; hit rate 39% among 6,200;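 active = mean inhibition above about 50% when retested at one dose, limit read from the data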;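 note: plate controls were DMSO wells with completed reaction for no effect and substrate without enzyme for full effect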
Starred values were filed as active, the others as inactive; i = inactive; . = no result given; ! = not confirmed by another sample. Shown are actives, neighbours in structure and some others; about 2.4% of the full set was active somewhere.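 Rule for the calls, unless noted: active = mean inhibition above about 50% in the one-dose retest (limit read from the data); inactive = the rest.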

SMILES	SENP6 block	SENP8 block-1	SENP7 inh	Platelet DG rel	SENP8 block-2	SENP8 confirm	SENP6 confirm	SENP7 confirm	Casp3 SENP sel	Luc interf
COc1ccccc1NC(=S)Nc1cccc2cnccc12	91.2*	-121.9	81.5*	-6.8	1.1	-10.6	9.8	-3.5	3.8	0.8
O=C(Nc1nc2ccccc2s1)c1ccc(N2CCCCC2)c([N+](=O)[O-])c1	51.5*	38.7	54.5*	7.8	35.1	-5.4	4.3	27.4	25.4	1.7
N#Cc1ccc(OCC(=O)N2CCN(c3ccc(C(F)(F)F)cn3)CC2)cc1	12.2	-10.0	8.4	.	-2.0	.	.	.	.	.
Cc1nc(-c2ccccc2)sc1-c1ccnn1C	-4.4	-420.4	6.8	-0.1	-5.0	.	.	.	.	.
Cc1ccc(C(=O)Nc2cccc(C(=O)O)c2)cc1S(=O)(=O)N1CCCCC1	92.6*	20.0	94.4*	.	88.0*	96.2*	96.0*	101.6*	82.8*	78.9*
CC(C)NC(=O)[C@H]1N2C(=O)c3ccccc3C2SC1(C)C (some centres not stated)	-14.2	18.7	2.8	-1.0	-0.2	.	.	.	.	.
O=C(N/N=C/c1cccs1)c1cncc(Br)c1	-5.9	8.7	-4.5	8.1	-10.4	.	.	.	.	.
CC(=O)Nc1ccc(Nc2nc(-c3sc(NC(C)=O)nc3C)cs2)cc1	-16.2	-318.6	5.3	7.6	-0.2	.	.	.	.	.
Cc1cc(C2=NNC(=NC3CC3)SC2)c(C)n1-c1ccccc1F	33.1	-2.6	16.6	24.4	79.7*	6.2	93.3*	100.2*	93.0*	59.7*
CN1C(=O)[C@H]2[C@@H](c3ccccc3)N[C@]3(CCCN(Cc4ccc(F)cc4)C3=O)[C@H]2C1=O	.	-25.0	.	.	.	.	.	.	.	.
O=C(Nc1ccc2nsnc2c1)N1CCCCC1	13.5	i	1.1	1.7	2.5	.	.	.	.	.
O=C(/C=C/c1ccc2c(c1)OCO2)Nc1cccnc1	84.2*	-256.8	85.2*	25.3	77.3*	3.8	79.9*	96.9*	89.3*	75.9*
CCO/C=C1/C(=O)N(Cc2ccccc2)C(=O)c2ccccc21	94.4*	-407.9	81.0*	8.5	89.7*	81.7*	96.6*	85.8*	97.7*	6.8
O=C(O)c1ccc(SCc2ccccc2)nc1	76.2*	9.0	-1.0	-1.2	55.8*	7.1	72.2*	91.7*	90.8*	79.6*
Cc1ccc(S(=O)(=O)N2CCN(C(=O)COC(=O)COc3cccc(C(F)(F)F)c3)CC2)c(C)c1	-2.3	10.6	5.5	.	-3.8	.	.	.	.	.
CN(C)c1ccc(/C=N\Nc2ccccn2)cc1	68.1*	-172.5	54.2*	6.1	33.8	58.0*	56.9*	86.2*	67.8*	28.5
CNC(=O)CSc1nc2ccccc2c(=O)n1CCc1ccccc1	1.7	7.3	-4.1	3.6	4.3	.	.	.	.	.
Cc1ccc(-c2nc3cc(N)ccc3o2)cc1Br	92.8*	-306.6	90.7*	4.5	86.8*	2.1	90.8*	101.2*	73.6*	28.0
c1ccc(CNc2ncnc3c2cnn3-c2ccccc2)cc1	-6.6	10.6	5.3	1.1	1.4	.	.	.	.	.
O=[N+]([O-])c1cc(Br)c2nsnc2c1N1CCOCC1	6.6	25.2	-8.4	-2.6	-6.5	.	.	.	.	.
O=C(Cc1ccccc1)NNC(=O)Nc1ccc(Cl)c(Cl)c1	-9.2	3.9	2.6	-4.0	2.3	.	.	.	.	.
CC(=NOC(=O)c1ccc(Cl)cc1)c1nccs1	.	0.9	.	.	.	.	.	.	.	.
C/C(=N/N=C/c1ccc(N(C)C)cc1)c1ccccc1	96.8*	-42.6	101.2*	56.2*	97.7*	3.1	80.3*	101.2*	67.2*	26.4
CC(Oc1cc(Cl)ccc1Cl)C(=O)N/N=C\c1ccnn1C (configuration not stated)	-8.1	19.6	-3.3	4.2	0.4	.	.	.	.	.
O=C(Nc1ccccc1C(=O)NCc1ccco1)Nc1cccc2ccccc12	-21.8	-238.6	-1.1	1.1	-5.9	.	.	.	.	.
SMILES	SENP6 block	SENP8 block-1	SENP7 inh	Platelet DG rel	SENP8 block-2	SENP8 confirm	SENP6 confirm	SENP7 confirm	Casp3 SENP sel	Luc interf
CCOC(=O)N=Nc1c2ccccc2c2nc3no[nH]c3nc12	61.8*	94.5*	31.5	0.5	31.1	.	.	.	.	.
O=C(Nc1ccc(N2CCCC2=O)cc1)c1cccc(F)c1	81.1*	-3.9	88.9*	24.2	72.0*	-12.1	16.4	61.6*	69.9*	48.7
CCOc1ccc(/C=N/Nc2cc(=O)n(C)c(=O)n2C)cc1	-13.2	7.1	-3.1	-0.6	-4.7	.	.	.	.	.
CCc1ccc(CNc2ccc(O)cc2)cc1	81.3*	70.2*	23.6	5.4	76.9*	13.8	11.7	-0.9	5.8	5.3
Oc1ccc(/C=N/Nc2nc(N3CCCC3)nc(N3CCCC3)n2)cc1O	-13.3	-29.9	5.5	3.7	-1.3	.	.	.	.	.
CC(=O)c1ccc(N=Nc2ccc(C)cc2)cc1	84.9*	22.4	87.3*	2.9	82.4*	60.7*	62.1*	79.4*	68.0*	47.5
Clc1ccc(-c2cn(-c3nc4ccccc4s3)nn2)cc1	.	-13.7	.	.	.	.	.	.	.	.
COc1ccccc1NC(=O)N1CCC(NC(=O)C(Cc2ccccc2F)NC(C)=O)CC1 (configuration not stated)	-6.7	12.9	-1.0	-9.0	6.5	.	.	.	.	.
CC(=O)Nc1ccc(C=C(C(C)=O)C(C)=O)cc1	-2.5	10.4	6.2	18.7	0.8	.	.	.	.	.
N/C(=N\OC(=O)c1ccc(Cl)cc1)c1ccc(Cl)cc1	8.7	8.6	53.8*	7.5	-12.5	9.3	7.0	12.9	5.7	-2.3
O=C(CC1Nc2cccc3cccc(c23)NC1=O)Nc1ccccc1 (configuration not stated)	86.9*	-106.4	52.6*	-7.1	2.3	7.7	9.5	-5.4	-0.6	-2.3
COc1ccccc1CNC(=O)CN1C(=O)c2ccc([N+](=O)[O-])cc2C1=O	-19.3	15.1	1.4	1.7	7.3	.	.	.	.	.
C=CCc1cccc(/C=N/NC(=O)CNc2cccc3ccccc23)c1O	71.6*	-215.7	31.4	-0.7	33.7	7.3	7.2	17.7	12.8	9.5
Cc1ccc(S(=O)(=O)NCC(=O)NCCc2c[nH]c3ccccc23)cc1C	-6.6	-12.6	-6.8	2.1	-5.3	.	.	.	.	.
O=c1c(-c2ccccc2)c[nH]n1-c1cccc([N+](=O)[O-])c1	78.5*	7.8	68.3*	5.5	75.5*	73.3*	72.5*	94.1*	90.4*	73.9*

Bioassay records as filed in PubChem.
